Molecules are shown by their SMILES. Hit rate of the full screen: of about 310,000 compounds, about 1,200 (0.39%) were called active. The list is a sample of the results. Results with a measured potency or affinity are listed apart. Values without a mark were called inactive. The rule behind the calls is not given here.

For this experiment, the target named is Large T antigen (Simian virus 40) (UniProt P03070). The experiment in a line: SV40 large T antigen inhibitors, biochemical (AID 1903). As to conditions: SV40 large T antigen ATPase/helicase inhibition assay; at 20 µM; active compounds read high.
Chain of Large T antigen (Simian virus 40) (P03070 whole entry, looked up): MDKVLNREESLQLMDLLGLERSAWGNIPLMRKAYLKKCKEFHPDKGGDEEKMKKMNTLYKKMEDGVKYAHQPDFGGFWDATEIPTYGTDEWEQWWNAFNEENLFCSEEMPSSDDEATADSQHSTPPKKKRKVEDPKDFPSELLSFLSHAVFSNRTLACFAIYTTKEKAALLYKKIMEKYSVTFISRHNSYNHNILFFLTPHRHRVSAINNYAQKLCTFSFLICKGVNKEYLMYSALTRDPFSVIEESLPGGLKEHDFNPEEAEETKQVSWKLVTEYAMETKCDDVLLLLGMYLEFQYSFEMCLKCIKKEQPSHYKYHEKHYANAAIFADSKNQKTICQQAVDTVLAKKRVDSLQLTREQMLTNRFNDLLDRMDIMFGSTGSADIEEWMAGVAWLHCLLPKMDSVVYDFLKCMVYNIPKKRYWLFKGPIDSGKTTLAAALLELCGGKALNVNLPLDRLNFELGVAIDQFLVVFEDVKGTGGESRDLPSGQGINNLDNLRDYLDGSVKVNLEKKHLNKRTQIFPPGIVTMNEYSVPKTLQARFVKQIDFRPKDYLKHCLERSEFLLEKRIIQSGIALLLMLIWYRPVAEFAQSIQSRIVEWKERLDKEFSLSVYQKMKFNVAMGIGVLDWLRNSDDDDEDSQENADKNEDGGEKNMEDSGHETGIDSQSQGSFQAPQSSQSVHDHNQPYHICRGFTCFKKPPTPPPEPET
As for `CCN(CC)c1ccc(NC(=O)c2cc(OC)cc(OC)c2)c(C)c1`, the inhibition is 19.6%.

Take `CCc1ccc(NC(=O)c2cccnc2)cc1`: the inhibition is 21.3%.

Turning to `CCn1cc(C(=O)Nc2ccc(F)c(F)c2)cn1`, the inhibition was 16%.

`CCN(CC)c1ccc(NC(=O)c2ccco2)c(C)c1`: the inhibition was 38%.

Regarding `O=C(Nc1ccc(NC(=O)c2cccnc2)cc1)c1ccccc1`, the inhibition is 9.81%.

In the case of `CCN(CC)c1ccc(NC(=O)c2ccc3c(c2)OCO3)c(C)c1`, the inhibition is 22.6%.

`CCn1cc(C(=O)Nc2ccc(C)c([N+](=O)[O-])c2)cn1`: the inhibition is 2.51%.

Turning to `CCN(CC)c1ccc(NC(=O)c2c(OC)cccc2OC)c(C)c1`, the inhibition was 24.5%.

As to `O=C(CSc1nnc(Cc2ccccc2)n1Cc1ccco1)NC12CC3CC(CC(C3)C1)C2`, the inhibition was 3.4%.

`CN(C)C(=O)C1CCC(=O)N1Cc1cccs1` (stereo unspecified): the inhibition was 3.97%.

Consider `COc1ccc(N=Cc2c(O)n(-c3ccc(OC)cc3)c(=O)c3ccccc23)cc1`, for which the inhibition was 17.6%.

With `CCOc1ccccc1N1CC(C(=O)NCCOc2ccccc2OC)CC1=O` (stereo unspecified), the inhibition is 3.13%.

Turning to `Cc1ccc(-c2nc(CS(=O)(=O)CC(=O)N3CCN(C)CC3)c(C)o2)cc1`, the inhibition was 6.58%.

As to `Cc1nc2scc(C)n2c(=O)c1S(=O)(=O)N1CCN(c2ccc([N+](=O)[O-])cc2)CC1`, the inhibition is 13.7%.

In the case of `CCc1ccc(N2CC(C(=O)NC3CC3)CC2=O)cc1` (stereo unspecified), the inhibition is 12.7%.

As to `Cc1cc(F)ccc1NC(=O)c1cccnc1`, the inhibition is 3.85%.

Regarding `Cc1ccccc1NC(=O)c1cccnc1`, the inhibition is -1.13%.

As to `CCOc1ccc(C(=O)N/N=C/c2ccc(-c3ccc(S(=O)(=O)Nc4ncccn4)cc3)o2)cc1`, the inhibition is 26.6%.

For `CCCOc1ccc(C(=O)N/N=C/c2ccc(-c3ccc(S(=O)(=O)Nc4ncccn4)cc3)o2)cc1`, the inhibition is 35.9%.

Turning to `Nc1ccc2oc(-c3cccs3)nc2c1`, the inhibition is 5.03%.

On to `OCCCc1nc2ccccc2[nH]1`, for which the inhibition is 13.1%.

On to `c1csc(-c2nc3ccccc3[nH]2)c1`, for which the inhibition was -3.54%.

For `O=[N+]([O-])c1ccc2nc(CCCO)[nH]c2c1`, the inhibition was -0.4%.

Consider `Nc1ccc2nc(CCCCc3nc4ccccc4[nH]3)[nH]c2c1`, for which the inhibition was 32.7%.

As to `c1ccc2[nH]c(CCCc3nc4ccccc4[nH]3)nc2c1`, the inhibition is 12.5%.

With `c1ccc2[nH]c(CCCCc3nc4ccccc4[nH]3)nc2c1`, the inhibition is 5.68%.

Regarding `Nc1cccc(CCc2nc3cc4ccccc4cc3[nH]2)c1`, the inhibition is 21.5%.

With `CCOC(=O)C1=C(COC(=O)/C=C/c2ccc(OC)cc2OC)NC(=O)NC1C` (stereo unspecified), the inhibition is 3.33%.

For `CCc1noc(C)c1C(=O)Oc1ccc(N(C)S(=O)(=O)c2ccccc2)cc1`, the inhibition was 12.4%.

Consider `Cc1nn(-c2ccccc2)c(Cl)c1/C=N/NC(=O)c1ccnn1C`, for which the inhibition is 19.3%.

As to `O=C(O)c1ccc(/C=N/Nc2ccc(F)cc2F)cc1`, the inhibition is 9.08%.

With `COc1cccc(CC(NC(C)=O)C(=O)NC2CCN(S(=O)(=O)c3ccc(NC(C)=O)cc3)CC2)c1` (stereo unspecified), the inhibition is 12.6%.

As to `COc1ccc(OC)c(N(CC(=O)NCc2ccccn2)S(C)(=O)=O)c1`, the inhibition was 5.82%.

With `COc1ccc(/C=N/NC(=O)c2ccccc2OC)cc1COc1ccc(C)cc1`, the inhibition was 1.22%.

As for `O=C(c1ccc2c(c1)OCO2)N(c1ccc(F)cc1)C1C=CS(=O)(=O)C1` (stereo unspecified), the inhibition is -0.44%.

Regarding `CCOc1cc(/C=C/c2cc(C(=O)O)c3ccccc3n2)ccc1O`, the inhibition was 31%.

Turning to `CCOc1cc(/C=C/c2ccc3cccc([N+](=O)[O-])c3n2)ccc1O`, the inhibition is 3.61%.

Regarding `COc1ccc(/C=N/NC(=O)c2ccc(=O)n(C)c2)cc1OC`, the inhibition was 3.81%.

In the case of `CCC(=Nc1ccccc1OC)C1=C(O)CC(c2ccccc2)CC1=O` (stereo unspecified), the inhibition was 2.58%.

Take `CCC(=NC)C1=C(O)CC(c2ccccc2)CC1=O` (stereo unspecified): the inhibition was 3.84%.

With `O=C1c2cccnc2C(=O)N1Cc1ccc(S(=O)(=O)NCc2ccco2)cc1`, the inhibition was 14.4%.

Take `N#C/C(=C\c1ccc(Br)s1)C(=O)N1CCN(c2ccccc2)CC1`: the inhibition was 7.79%.

For the molecule `CN(C)C(CNC(=O)c1ccc2nc[nH]c2c1)c1ccccc1` (stereo unspecified), the inhibition was 12.7%.

For the molecule `NC1=NC(=O)/C(=C\c2cccs2)S1`, the inhibition is 16.2%.

In the case of `NC1=NC(=O)/C(=C/c2cccs2)S1`, the inhibition was 3.51%.

Take `COc1cccc(C(=O)CN(C(=O)c2ccc(Cl)c(Cl)c2)N2C(=O)C3CCCCC3C2=O)c1` (stereo unspecified): the inhibition is 24.4%.

As for `COc1ccccc1C(=O)COC(=O)CCCN=C1NS(=O)(=O)c2ccccc21`, the inhibition was 11.1%.

Consider `Oc1ccc(Br)cc1-c1cc(-c2ccccc2)n[nH]1`, for which the inhibition is 23.6%.

For the molecule `Nc1cc(-c2ccc(Br)cc2)[nH]n1`, the inhibition is 8.97%.

On to `O=C1c2ccccc2CC1Sc1nnc(-c2ccccn2)o1` (stereo unspecified), for which the inhibition is 13.2%.

Consider `CCC(Sc1nnnn1-c1ccccc1)C(=O)NC(C)c1ccccc1` (stereo unspecified), for which the inhibition is 1.1%.

In the case of `Cc1ccc(Nc2ccccc2)cc1`, the inhibition is 9.98%.

Consider `c1ccc(Nc2ccccc2)cc1`, for which the inhibition was 12.1%.

Take `CN(Cc1nc(-c2cnccn2)no1)CC(O)c1ccccc1` (stereo unspecified): the inhibition is 9.11%.

Turning to `C/C(=N\NC(=O)CSc1nc2ccccc2[nH]1)c1ccncc1`, the inhibition is 5.69%.

Turning to `COc1ccc(/C(C)=N\NC(=O)CSc2nnc(C)s2)cc1`, the inhibition is 4.01%.

Take `COc1cc(/C(C)=N\NC(=O)CSc2nc3ccccc3n2C)ccc1O`: the inhibition is 25.3%.

On to `C/C(=N\NC(=O)CSc1nnc(C)s1)c1ccc(O)cc1`, for which the inhibition was 26.9%.

As for `Cc1ccc(CNC(=O)c2nn(C)c(C)c2[N+](=O)[O-])cc1`, the inhibition was 10.1%.

Regarding `O=S(=O)(NCC1CCCN(Cc2ccccc2O)C1)c1cccc2cccnc12` (stereo unspecified), the inhibition is 21.3%.

In the case of `S=C(NCCSCc1c(Cl)cccc1Cl)Nc1ccccc1`, the inhibition was 3.66%.

`O=C(NC(NC1CCS(=O)(=O)C1)C(Cl)(Cl)Cl)c1cccc(Cl)c1` (stereo unspecified): the inhibition was 26%.

In the case of `S=C(NCc1cccnc1)Nc1ccc2c(c1)OCO2`, the inhibition was 9.73%.

As for `c1cc(CNc2ccc3c(c2)OCO3)ccn1`, the inhibition is 25.9%.

With `O=C(COC(=O)c1ccc2ccccc2n1)NCc1ccccc1`, the inhibition is 6.87%.

As for `COc1cccc(NC(=O)COC(=O)COc2ccccc2[N+](=O)[O-])c1`, the inhibition is 7.61%.

As to `CCN(c1ccc(NC(=O)COC(=O)c2cccs2)cc1)C(C)C`, the inhibition is 25.9%.

Consider `O=C(COC(=O)COc1ccccc1[N+](=O)[O-])Nc1cccc(Br)c1`, for which the inhibition is -10.5%.

As for `CCN(CC)c1ccc(NC(=O)COC(=O)/C=C/c2nc3ccccc3s2)cc1`, the inhibition is 37.1%.

Take `O=C(COC(=O)c1cccs1)Nc1ccccc1`: the inhibition is -1.96%.

For the molecule `CCCCCSc1nnc2c(n1)OC(C)N(C(C)=O)c1ccccc1-2` (stereo unspecified), the inhibition was 5.71%.

As for `N#Cc1nc(COc2ccccc2Cl)oc1NCc1ccco1`, the inhibition is 15.3%.

Turning to `Cc1cc(C)nc(SCCC(=O)Nc2ccccc2)n1`, the inhibition was -11.3%.

For `COc1cccc2cc(C(=O)NNC(=O)c3ccc(Br)cc3)c(=O)oc12`, the inhibition is -2.17%.

Consider `COc1ccc(/C=C/C(=O)Nc2cc(S(=O)(=O)N3CCCCC3)ccc2N2CCCCC2)cc1OC`, for which the inhibition was -6.48%.

For the molecule `CC/C(=C\C(=O)c1ccncc1)Nc1ccc(Br)cc1`, the inhibition was 14.6%.

In the case of `COc1ccc2c(c1)c(C(=O)N/N=C/c1ccc(OC)c(OC)c1)c(C)n2C`, the inhibition is 13.7%.

Take `O=C(COc1ccccc1C(=O)N/N=C\c1ccc(O)c(O)c1)N/N=C/c1ccc(O)c(O)c1`: the inhibition is 2.12%.

On to `COc1ccc2c(c1)c(C(=O)N/N=C/c1cccc(O)c1)c(C)n2C`, for which the inhibition was 14.4%.

Regarding `CC(C)(C)c1ccc(/C=N/NC(=O)C2CCCC2)cc1`, the inhibition was 13.3%.

Regarding `O=C(N/N=C/c1cccc(O)c1)N/N=C/c1cccc(O)c1`, the inhibition is 18.6%.

`Cc1nonc1C(=O)N/N=C/c1cccc(O)c1`: the inhibition is 8.34%.

With `C=C1CC(C(=O)N/N=C/c2ccccc2)C1`, the inhibition is 5.07%.

For `Cc1nonc1C(=O)N/N=C/c1ccccc1`, the inhibition was -0.19%.

On to `Cc1ccc2[nH]c(=O)c(CN(CC3CCCO3)S(=O)(=O)c3c(C)ccc4nsnc34)cc2c1` (stereo unspecified), for which the inhibition is -0.695%.

Turning to `CC(C)CC(CO)N1CCN(C(=O)c2ccccc2)CCC1=O` (stereo unspecified), the inhibition was 16.2%.

For the molecule `CSc1ncc(Cl)c(C(=O)Nc2ccccc2[N+](=O)[O-])n1`, the inhibition was 30.7%.

In the case of `O=C1CC2(CCN(C(=O)c3cccc([N+](=O)[O-])c3)CC2)Oc2ccccc21`, the inhibition is 22.7%.

For `COCc1ccc(C(=O)N2CCCC(Nc3ccc(C(C)C)cc3)C2)o1` (stereo unspecified), the inhibition was 23.2%.

Turning to `CCCC(c1nnnn1Cc1ccco1)N1CCN(c2ccccc2)CC1` (stereo unspecified), the inhibition is 24%.

`Cc1cc(Br)ccc1NC(=O)CN1C(=S)NC(C)(C)CC1C` (stereo unspecified): the inhibition is 5.62%.

Regarding `CN1C(=O)c2ccc(C(=O)NCc3ccc4c(c3)OCO4)cc2C1=O`, the inhibition is 4.66%.

With `Oc1ccc(/C=N/N(c2ccccc2)c2ccccc2)cc1O`, the inhibition was 20.4%.

`O=C(N/N=C/c1ccsc1)C1CC1`: the inhibition is 14.3%.

`O=C(N/N=C/c1ccc2c(c1)OCO2)C1CC1`: the inhibition was -8.98%.

With `O=C(/C(=N/N=C/c1ccc(O)c(O)c1)c1ccccc1)c1ccccc1`, the inhibition was 32.3%.

Turning to `Cc1cccc(OCc2nnc(SCC(=O)Nc3ncc(C)s3)o2)c1`, the inhibition was 3.87%.

As for `O=C1Nc2ccccc2/C1=N\N1CCOCC1`, the inhibition was 27.9%.

`O=C1Nc2ccccc2C1=Nc1ccc(Br)cc1`: the inhibition was 4.56%.

For the molecule `COc1ccccc1NCCC(=O)O`, the inhibition is 26.5%.

On to `O=C(O)CCCCCNS(=O)(=O)c1cccc2c1C(=O)c1ccccc1C2=O`, for which the inhibition was 27%.

Source of the values: PubChem BioAssay AID1903 (Southern Research Specialized Biocontainment Screening …, 2009).
